Source: PubChem BioAssay AID1159580 (chemical genetic matrix, 2015)
Where “and” joins values, the source holds several entries; their conditions need not be identical. Equal values may be shown once. Hit rate of the full screen: of about 5,500 compounds, about 2,000 (36%) were called active. Another 18% or so got no clear call; they are omitted. Cut-off read from the data, not from the text of the source: active = normalized growth mostly below about 0.91 (no sharp cut-off); inconclusive = no clear call, values can overlap the other calls; inactive = mostly above about 0.92. Some of the results follow.

Assay: chemical genetic growth profiling, strain panel (AID 1159580);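 note: tested at 20 µM; growth read once vehicle control cultures reached saturation at 30 °C; 1 = growth at the plate median or of vehicle wells; lower values mean less growth of the strain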
Conditions: S. cerevisiae deletion strains, growth OD

Measured: normalized growth

NNCCc1ccccc1
inactive: locus YAL013W, strain DEP1, hits give low values 1 | locus YAL021C, strain ccr4, hits give low values 1.01 | locus YAL026C, strain drs2, hits give low values 1.02 | locus YAL030W, strain snc1, hits give low values 1.01 | locus YAL040C, strain CLN3, hits give low values 1.04 | locus YBL061C, strain skt5, hits give low values 1.01 | locus YBR009C, strain hhf1, hits give low values 1.01 | locus YBR021W, strain FUR4, hits give low values 0.997 | locus YBR023C, strain chs3, hits give low values 1.01 | locus YBR171W, strain sec66, hits give low values 1.02 | locus YBR229C, strain ROT2, hits give low values 0.954 | locus YBR231C, strain swc5, hits give low values 1.01 | locus YBR279W, strain paf1, hits give low values 1.01 | locus YCL011C, strain gbp2, hits give low values 1.01 | locus YCL016C, strain dcc1, hits give low values 1.01 | locus YCL029C, strain bik1, hits give low values 0.968 | locus YCL061C, strain MRC1 (second series), hits give low values 1.01 | locus YCL061C, strain MRC1, hits give low values 1.01 | locus YCL069W, strain vba3, hits give low values 1 | locus YCR088W, strain abp1, hits give low values 1.01 | locus YDL005C, strain med2, hits give low values 1.01 | locus YDL035C, strain GPR1, hits give low values 0.973 | locus YDL040C, strain nat1, hits give low values 1 | locus YDL074C, strain BRE1, hits give low values 0.946 | locus YDL101C, strain DUN1, hits give low values 0.975 | locus YDL134C, strain PPH21, hits give low values 0.994 | locus YDL185W, strain tfp1, hits give low values 0.98 | locus YDL192W, strain arf1, hits give low values 0.986 | locus YDR001C, strain nth1, hits give low values 1 | locus YDR069C, strain doa4, hits give low values 1 | locus YDR101C, strain arx1, hits give low values 0.985 | locus YDR137W, strain rgp1, hits give low values 1.02 | locus YDR150W, strain NUM1, hits give low values 0.996 | locus YDR159W, strain sac3, hits give low values 1.01 | locus YDR162C, strain NBP2, hits give low values 0.991 | locus YDR195W, strain ref2 0.997 | locus YDR297W, strain sur2, hits give low values 1 | locus YDR318W, strain mcm21, hits give low values 0.991 | locus YDR334W, strain swr1, hits give low values 0.999 | locus YDR335W, strain msn5, hits give low values 1.01 | locus YDR363W, strain ESC2, hits give low values 1.06 | locus YDR388W, hits give low values 0.991 | locus YDR392W, strain spt3, hits give low values 0.93 | locus YDR502C, strain sam2, hits give low values 0.994 | locus YEL003W, strain gim4, hits give low values 0.997 | locus YEL037C, strain rad23, hits give low values 1.01 | locus YEL061C, strain CIN8 (second series), hits give low values 1.01 | locus YEL061C, strain CIN8, hits give low values 0.98 | locus YER002W, strain NOP16, hits give low values 0.998 | locus YER015W, strain faa2, hits give low values 0.994 | locus YER016W, strain bim1, hits give low values 1.01 | locus YER110C, hits give low values 0.952 | locus YER111C, strain swi4, hits give low values 1.01 | locus YER155C, strain BEM2 (second series), hits give low values 1 | locus YER155C, strain BEM2, hits give low values 1 | locus YER167W, strain BCK2, hits give low values 0.99 | locus YFR010W, strain ubp6, hits give low values 0.989 | locus YGL078C, strain dbp3, hits give low values 0.995 | locus YGL086W, strain mad1, hits give low values 0.976 | locus YGL167C, strain pmr1, hits give low values 1.01 | locus YGL173C, strain kem1, hits give low values 1.01 | locus YGL227W, strain vid30, hits give low values 1.02 | locus YGL240W, strain doc1, hits give low values 1 | locus YGL248W, strain PDE1, hits give low values 0.979 | locus YGL253W, strain hxk2, hits give low values 1.01 | locus YGR078C, strain PAC10, hits give low values 1.01 | locus YGR135W, strain pre9, hits give low values 0.982 | locus YGR229C, strain SMI1, hits give low values 0.985 | locus YGR252W, strain gcn5, hits give low values 0.898 | locus YHR013C, strain ard1, hits give low values 1.02 | locus YHR027C, strain rpn1, hits give low values 1 | locus YHR030C, strain SLT2, hits give low values 0.996 and 0.983 | locus YHR079C, strain IRE1 (second series), hits give low values 0.991 | locus YHR079C, strain IRE1, hits give low values 0.965 | locus YHR094C, strain hxt1, hits give low values 0.99 | locus YHR129C, strain ARP1, hits give low values 0.981 | locus YHR142W, strain chs7, hits give low values 1.02 | locus YHR200W, strain rpn10, hits give low values 0.989 | locus YIL066C, strain RNR3, hits give low values 0.978 | locus YIL073C, strain SPO22, hits give low values 0.992 | locus YIL125W, strain kgd1, hits give low values 0.996 | locus YIR030C, strain dcg1, hits give low values 0.981 | locus YJL092W, strain hpr5, hits give low values 1 | locus YJL095W, strain BCK1 (second series), hits give low values 1.01 | locus YJL095W, strain BCK1, hits give low values 0.987 and 0.984 | locus YJL115W, strain asf1, hits give low values 1.01 | locus YJL129C, strain trk1, hits give low values 1.01 | locus YJL134W, strain LCB3, hits give low values 0.993 | locus YJL154C, strain vps35, hits give low values 1.01 | locus YJL164C, strain tpk1, hits give low values 1 | locus YJL166W, strain qcr8, hits give low values 1.01 | locus YJL168C, strain set2, hits give low values 0.985 | locus YJL187C, strain SWE1 (second series), hits give low values 0.976 | locus YJL187C, strain SWE1, hits give low values 1.01 | locus YJR043C, strain POL32, hits give low values 0.988
